# Measurements reported in PubChem BioAssay AID2551 (National Center for Advancing Translational Sciences (NCATS), 2010).
# In all, about 310,000 compounds went through this assay and about 17,000 (5.5%) were called active. Where a call stands in place of a potency, no number is given. Roughly 11% stayed inconclusive and do not appear here. The call rests on the fitted dose curve; in most records, active means well fitted inhibition curve with a large enough effect; inconclusive means small, poorly fitted or top-dose-only effect, or effect the other way; inactive means no such curve, though single readings can be large or run the other way. Only a selection was taken, and actives are over-represented in it overall.
# Biological target: Nuclear receptor ROR-gamma (Mus musculus) (UniProt P51450)
# Sequence (P51450 whole entry, looked up): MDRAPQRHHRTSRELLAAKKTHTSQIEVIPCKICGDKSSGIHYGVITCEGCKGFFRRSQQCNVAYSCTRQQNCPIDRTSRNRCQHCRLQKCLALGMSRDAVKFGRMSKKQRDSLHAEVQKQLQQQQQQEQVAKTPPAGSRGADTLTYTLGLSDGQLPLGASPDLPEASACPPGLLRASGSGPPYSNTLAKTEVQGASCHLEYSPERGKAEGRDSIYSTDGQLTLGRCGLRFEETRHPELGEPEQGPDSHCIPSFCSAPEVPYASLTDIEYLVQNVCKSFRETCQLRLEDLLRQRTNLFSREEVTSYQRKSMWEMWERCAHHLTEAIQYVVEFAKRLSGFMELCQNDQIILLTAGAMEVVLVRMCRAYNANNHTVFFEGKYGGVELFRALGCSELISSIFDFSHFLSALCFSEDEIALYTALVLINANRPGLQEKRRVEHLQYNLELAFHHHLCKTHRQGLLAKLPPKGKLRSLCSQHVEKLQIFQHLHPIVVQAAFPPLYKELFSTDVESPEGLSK
# Experiment: qHTS for inhibitors of ROR gamma transcriptional activity; further: nearly all actives have a fitted effect of over 60% in size
# Details: Drosophila S2 Gal4-RORgamma UAS-luciferase reporter, 20 h; series mostly up to 53.6 µM
# Outline: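 In this cell-based reporter format, copper sulfate (700 uM final) drives Gal4–ROR gamma fusion expression from a metallothionein promoter in Drosophila Schneider cells; compounds preincubated 1 hr, reporter read after 20 hr at ambient temperature.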
# Potency means the concentration at half of the fitted maximal effect.
Structure (SMILES),Potency,"activity change, negative = inhibition"
O=C1N/C(=C/c2cccn2-c2ccccc2)C(=O)N1c1cccc(Cl)c1,inactive,
Cc1cc(C(=O)COC(=O)C2CC2)c(C)n1-c1ccc(F)cc1,inactive,
O=C(NCCN1CCCC(O)C1)c1cc(COc2c(F)cccc2F)on1 (stereo not drawn),inactive,
COc1ccc(C/C(N)=N/OC(=O)c2ccco2)cc1OC,inactive,
CCCCn1c(=S)[nH]c2ncccc2c1=O,2 µM (active),
O=C(Nc1ccc(C(=O)O)cc1)/C(=C\c1ccccc1)NC(=O)c1ccc(Br)cc1,inactive,
O=C(Nc1ccccc1C(F)(F)F)N1CCCC1c1cccnc1 (stereo not drawn),inactive,
CCS(=O)(=O)N1Cc2ccccc2CC1C(=O)Nc1ccc(OC)cc1OC (stereo not drawn),inactive,
Cc1cc(CNC(=O)C2CCC(=O)N(CCc3ccc(Cl)cc3)C2)no1 (stereo not drawn),inactive,
COC(=O)c1ccc(C(=O)NC2CC(C)(C)Cc3c2cnn3-c2ccc(F)cc2)nc1 (stereo not drawn),inactive,
CC1CCN(Cc2nc(-c3ccc(Cl)cc3)no2)CC1,inactive,
COc1ccc(/C=C/c2noc(-c3ccccc3OC(C)=O)n2)cc1,11.2 µM (active),
C=CCOC(=O)C1=C(C)OC(N)=C(C#N)C1c1ccc(F)cc1 (stereo not drawn),inactive,
Cc1ccccc1N1CCN(C2CCCN(C(=O)c3cn4c(C)cccc4n3)C2)CC1 (stereo not drawn),inactive,
CCN(CC)S(=O)(=O)c1cccc(-c2n[nH]c(=S)n2/N=C/c2ccc(C(=O)OC)cc2)c1,inactive,
CNc1nc(-c2ccccc2OC)nc2ccccc12,inactive,
CCOC(=O)NNC(=O)c1ccc(Cl)cc1,inactive,
COc1ccccc1N1CCN(/N=C/c2ccc(O)cc2O)CC1,,-15.8% [at 1.91 µM] (inactive)
COc1ccc2oc(C(=O)NCc3ccco3)c(C)c2c1,inactive,
Cc1ccc(CNC(=O)C2(C(F)(F)F)C/C(=C\Cc3ccccc3)CCCO2)o1 (stereo not drawn),inactive,
Cc1cc(C)cc(NC(=S)NCCc2c[nH]c3ccccc23)c1,7.08 µM (active),
COc1ccc(OCc2cc(C(=O)N3CCCC3)no2)c2ccccc12,inactive,
CC(C)C(=O)Nc1cccc(NC(=S)NC(=O)C(c2ccccc2)c2ccccc2)c1,7.08 µM (active),

Structure (SMILES),Potency,"activity change, negative = inhibition"
Cn1cc(/C=C/c2nc3ccccc3c(=O)n2-c2cccc([N+](=O)[O-])c2)c2ccccc21,,0.991% [at 10 µM] (inactive)
Cc1ccc(S(=O)(=O)N2CCN(C(=O)N3CCOCC3)CC2)c(C)c1,inactive,
Cc1cc(C)n(-c2c(F)c(F)c(COC(=O)c3ccccc3)c(F)c2F)n1,inactive,
Cc1ccc(C(=O)O)cc1NC(=O)c1ccc(Cn2nc(C)c(Cl)c2C)o1,inactive,
COc1ccc(C(=O)COC(=O)CNC(=O)c2cccs2)cc1Br,inactive,
C=CCn1c(C23CC4CC(CC(C4)C2)C3)n[nH]c1=S,2.82 µM (active),
O=C(NC(=S)N1CCCCC1c1cccnc1)c1ccccc1 (stereo not drawn),0.794 µM (active),
CCOc1ccccc1N1C(=O)CC(Sc2nccc(C)n2)C1=O (stereo not drawn),25.1 µM (active),
COc1ccc(CCNC(=O)c2c(C)nn(-c3ccccc3)c2Cl)cc1,inactive,
C=CCn1c(-c2sc(-c3ccccc3)nc2C)n[nH]c1=S,2.51 µM (active),
COc1cccc(OC)c1C(=O)NC(=S)Nc1ccc(N2CCOCC2)c(Cl)c1,8.91 µM (active),
CC(=O)c1ccc(S(=O)(=O)N(C)CCCC(=O)N(C)Cc2ccccc2F)cc1,inactive,
CC(C)Cn1cnc2c1c(=O)n(CC(=O)NN)c(=O)n2Cc1ccccc1,inactive,
C=CCC1(C#N)C(=S)NC(C)=C(C(=O)OCC)C1c1ccccc1 (stereo not drawn),10 µM (active),
COc1ccc(S(=O)(=O)N(CC(=O)N/N=C/c2ccc(C(=O)O)cc2)Cc2ccccc2)cc1OC,inactive,
CCOC(=O)N1CCN(C(=O)c2ccc3c(=O)n(CCc4ccc(OC)c(OC)c4)c(=O)[nH]c3c2)CC1,inactive,
O=C(Nc1ccc(S(=O)(=O)Nc2ncccn2)cc1)C12CC3CC(CC(C3)C1)C2,inactive,
Cc1cccc(OC(C)C(=O)N2CCc3ccccc3C2)c1 (stereo not drawn),inactive,
CN(C)c1nc(Nc2ccc(Cl)c(Cl)c2)nc(N(C)C)n1,inactive,
Oc1ccccc1/C=N/n1c(-c2cccs2)n[nH]c1=S,10 µM (active),
CN(c1ccccc1)S(=O)(=O)c1cccc(NC(=O)Cc2c(F)cccc2Cl)c1,inactive,
COc1cccc(NC(=O)CC2C(=O)NCCN2C(=S)Nc2ccc(F)cc2)c1 (stereo not drawn),inactive,
C=CCOc1ccccc1/C=N/NC(=O)Cc1ccccc1,inactive,

Structure (SMILES),Potency,"activity change, negative = inhibition"
CC(C)(O)C#Cc1ccc(CN2CCC(CO)(CCc3ccccc3)CC2)cc1,inactive,
Fc1cc(F)c2nc(Nc3nc4c(F)cccc4s3)sc2c1,3.98 µM (active),
Cc1ccc(CN2CCNC(=O)C2CC(=O)NCc2csc(C(C)C)n2)cc1 (stereo not drawn),inactive,
CN(Cc1ccccc1)C(=O)CSc1nc2ccccc2[nH]1,inactive,
CCn1c(CNC(=O)c2cc(OC)c(OC)c(OC)c2)cc2cc(C)ccc21,inactive,
Cn1c(CC(=O)Nc2ccccc2)nnc1SCC(=O)c1ccccc1,3.55 µM (active),
CCN1CCN(C(=O)C2CCCN(S(=O)(=O)c3ccc(OC)c(OC)c3)C2)CC1 (stereo not drawn),inactive,
CC(NC(=S)NC1CCCCC1)C(c1ccccc1)N1CCOCC1 (stereo not drawn),5.01 µM (active),
Cn1c(=O)c2c(nc(NCc3ccccc3)n2CC(N)=O)n(C)c1=O,inactive,
COc1ccccc1NC(=O)C(C)OC(=O)CC1CCCC1 (stereo not drawn),inactive,
C/C(=N\NC(=O)CNc1cccc2ccccc12)c1ccc(Br)s1,inactive,
O=C(Nc1cccc(C(F)(F)F)c1)c1cnccn1,inactive,
CCCCC(O)(CCCC)C(=O)NN(C(=O)CCl)c1ccccc1,12.6 µM (active),
COC(=O)c1cn(-c2ccccc2)nc1-c1cccnc1,inactive,
O=C(NCCCn1ccnc1)c1cc(Br)c(Br)s1,inactive,
Cc1occc(=O)c1OCc1c(Cl)cccc1Cl,inactive,
Cc1cc(C)c(C2C3=C(Nc4c2c(C)nn4-c2ccccn2)c2ccccc2C3=O)c(C)c1 (stereo not drawn),2.51 µM (active),
COc1ccccc1CNS(=O)(=O)c1c(C)[nH]c(C)c1C(=O)N1CCCCC1,inactive,
COc1cc2ccccc2cc1C(=O)Nc1nc(C)c(C(C)=O)s1,inactive,
Cc1ccc(S(=O)(=O)N(CC(O)CN2C(=O)NC(C)(C)C2=O)c2cccc([N+](=O)[O-])c2)cc1 (stereo not drawn),inactive,
Cc1ccccc1NC(=O)CSc1ccc2nnc(-c3ccccn3)n2n1,inactive,
C/C(=N\NC(=O)Cc1ccc(Cl)cc1)c1ccccn1,0.398 µM (active),
CCc1ccc(NC(=O)CCNS(=O)(=O)c2cccs2)cc1,inactive,

Structure (SMILES),Potency,"activity change, negative = inhibition"
O=C(/C=C/c1ccc2c(c1)OCCO2)c1ccc(O)cc1,1.26 µM (active),
C/C(=N\NC(=O)NC1CCCCC1)c1ccc(OC(F)F)cc1OC(F)F,inactive,
O=C(Cn1cnc2ccccc21)Nc1ccccc1-c1ccccc1,inactive,
CCC(CCC(C)C1CCC2C3CC=C4CC(O)CC[C@@]4(C)C3CC[C@@]12C)C(C)C (stereo partly drawn),inactive,
CC(=O)N1c2ccc(S(=O)(=O)N3CCCC(C(=O)Nc4cccc(Cl)c4)C3)cc2CC1C (stereo not drawn),inactive,
O=C(N/N=C/c1cccc([N+](=O)[O-])c1)c1ccncc1,inactive,
COc1ccc(C2CC(c3cccs3)=NN2C(=O)CCC(=O)O)cc1OC (stereo not drawn),inactive,
CN1C(=O)[C@H]2[C@@H](C3CC3)N3C(=O)CN(Cc4ccccc4)C(=O)[C@@]3(C)[C@H]2C1=O,inactive,
COc1ccc(-c2cc(=O)oc3cc(OC(C)C(=O)NCC4CCC(C(=O)O)CC4)ccc23)cc1 (stereo not drawn),inactive,
Cc1ccc(C(=O)CCC(=O)N(C)CC(=O)Nc2c(Cl)cccc2Cl)cc1,inactive,
CCNC(=O)N1CCCC(C(=O)c2ccc(-c3ccccc3)cc2)C1 (stereo not drawn),inactive,
CC1CCN(C(=S)c2cccc(O)c2)CC1,inactive,
Oc1c(Br)cc(/C=N/NC(=S)NCC2CCCO2)cc1Br (stereo not drawn),0.1 µM (active),
O=C(COc1ccc(-c2ccccc2)cc1)NN=C1CCCC1,inactive,
O=C(Nc1ccc(C(=O)O)c(O)c1)c1ccccc1,inactive,
O=C(CN1CCN(Cc2ccccc2)CC1)Nc1ccc(F)c(F)c1,inactive,
COc1cc(NS(=O)(=O)c2ccc(NC(C)=O)cc2)cc(OC)c1,inactive,
CCOC(=O)c1cccnc1NC(=O)c1ccncc1,inactive,
Cc1ccc(C)c(N2CCN(C(=O)CCCCCn3c(=S)[nH]c4ccc(N5CCOCC5)cc4c3=O)CC2)c1,10 µM (active),
Cn1c(CCc2ccccc2)nnc1SCC(N)=O,inactive,
CCOC(=O)C1=C(c2ccccc2)NC(=S)NC1c1ccc(Cl)cc1 (stereo not drawn),7.94 µM (active),
O=C(O)c1ccccc1C(=O)NC1=NN(c2ccccc2)CC1,inactive,
O=C(NNC(=S)NCc1ccccc1)c1ccc(OC(F)F)cc1,inactive,

Structure (SMILES),Potency,"activity change, negative = inhibition"
O=S(=O)(Cc1nnnn1-c1ccccc1)c1ccccc1,inactive,
COC(=O)CNC(=O)c1ccc(OC2CCN(C(=O)C3CC3)CC2)cc1,inactive,
COc1ccc(N2C(=O)CNC2=S)cc1,inactive,
O=C(Nc1ccccc1F)c1ccc2c(c1)OCO2,inactive,
COc1ccc(-c2oc3ncn(Cc4ccco4)c(=N)c3c2-c2ccc(OC)cc2)cc1,12.6 µM (active),
Cc1ccc(-n2[nH]c(C)c(/C=N/N3C(=O)c4cccc5cccc(c45)C3=O)c2=O)cc1,6.31 µM (active),
Cc1ccc(NC(=O)NC(=O)c2ccccc2)cc1F,,8.25% [at 1.91 µM] (inactive)
C=CCNC(=O)CCCOc1cccc(C)c1,inactive,
Cc1ccccc1NC(=O)c1cc(S(=O)(=O)Nc2cccc(C(=O)O)c2)ccc1Cl,inactive,
COc1ccc(NC(=O)CSc2ccc(-c3ccco3)nn2)c(OC)c1,inactive,
COc1ccc(O)c(/C=N/N=C/c2cccc([N+](=O)[O-])c2)c1,inactive,
CCOC(=O)C1(Cc2ccccc2C)CCCN(C(=O)CCc2c(C)noc2C)C1 (stereo not drawn),inactive,
COc1ccc(NC(=O)NCCN2CCN(c3ccc(C)cc3)CC2)c(Cl)c1,inactive,
O=c1c2ccccc2ncn1CCCCOc1ccccc1F,,12.9% [at 1.91 µM] (inactive)
O=C(NC(=S)NC1CCSC1=O)c1ccccc1F (stereo not drawn),inactive,
CCOc1ccc2nc(NC(=O)CSc3nc4c(c(=O)n(C)c(=O)n4C)n3CC)sc2c1,inactive,
COc1ccc(/C=C/C(=O)Nc2cccnc2)cc1OC,inactive,
Cc1ccc2nc(N(CCN(C)C)C(=O)C3=COCCO3)sc2c1,inactive,
CCOC(=O)c1ccc(NC(=O)c2nc[nH]c2C(=O)N[C@@H](CCCCNC(=O)OC(C)(C)C)C(=O)OC(C)(C)C)cc1,11.2 µM (active),
O=C(O)C[C@@H]1NC(=O)[C@H](Cc2ccccc2)NC1=O,inactive,
Cc1ccn2c(=O)c(C(=O)NCCC3=CCCCC3)c(O)nc2c1,inactive,
